{"source": "PubChem BioAssay (Tox21)", "note": "Results filed as inconclusive are left out. Active and inactive are the calls of the source. Calls come from the whole dose curve; as a rule, active = well fitted cell-killing curve with a large enough effect in the repeat runs; inconclusive = weak or mixed curves; inactive = no such curve, though single readings can be large or run the other way."}
{"assay": "qHTS assay to identify small molecule antagonists of the peroxisome proliferator-activated receptor delta (PPARd) signaling pathway - cell viability counter screen (AID 743213); note: nearly all actives have a fitted effect of over 50% in size", "conditions": "PPARd-bla HEK293H viability, CellTiter-Glo luminescence, 17 h; series mostly up to 62 µM", "from_the_text": "U.S. Tox21 Program National Center for Advancing Translational Sciences [NCATS] NIH Chemical Genomics Center [NCGC] U.S. Environmental Protection Agency [EPA] National Institutes of Environmental Health Sciences [NIEHS] National Toxicology Program [NTP] U.S. Food and Drug Administration [FDA] Tox21 Assay Overview: The peroxisome proliferator-activated receptors (PPARs) are lipid-activated transcription factors of the nuclear receptor superfamily with three distinct subtypes namely PPAR alpha, PPAR delta (PPARd) and PPAR gamma. All these subtypes heterodimerizes with Retinoid X receptor (RXR) and have different physiological functions. […] To identify the compounds that inhibit PPAR-delta signaling, GeneBLAzer PPAR delta UAS-bla HEK293H cell line (Invitrogen, Carlsbad, CA, USA) containing a beta-lactamase reporter gene under the control of an Upstream Activator Sequence (UAS) was used to screen the Tox21 compound library. The cytotoxicity of the Tox21 compound library against the PPARd-bla cell line was tested in parallel by measuring the cell viability using CellTiter-Glo assay (Promega, Madison, WI) in the same wells.\nTox21 Assay Protocol Summary: PPARd-bla cells were dispensed at 3000 cells/5uL/well in 1536-well black wall/clear bottom plates using a Multidrop Combi (Thermo Fisher Scientific, Waltham, MA) dispenser. After the assay plates were incubated at 37 C and 5% CO2 for 5 h, 23 nL of compounds dissolved in DMSO, positive controls or DMSO only was transferred to the assay plate by a Pintool station (Kalypsys, San Diego, CA), followed by addition of 1ul L165041 (300 nM, final concentration in the wells). The assay plates were incubated at 37 C for 17 h, and then 1 uL of LiveBLAzerTM B/G FRET substrate was added using a Bioraptr Flying Reagent Dispenser (FRD) workstation (Beckman Coulter, Indianapolis, IN, USA). The assay plates were incubated at room temperature for 2 h and fluorescence intensity was measured by an Envision plate reader (PerkinElmer, Shelton, CT). For cell viability readout that measures cytotoxicity, 3 ul/well of CellTiter-Glo reagent was added into the assay plates using a Bioraptr FRD. After 30 min incubation at room temperature, the luminescence intensity in the plates was measured using a ViewLux plate reader (PerkinElmer)."}
{"smiles": "CCCCCC/C(C=O)=C\\c1ccccc1", "outcome": "inactive"}
{"smiles": "CC(=O)CC(=O)Nc1ccccc1", "outcome": "inactive"}
{"smiles": "CC(C)CC(=O)CC(C)C", "outcome": "inactive"}
{"smiles": "CCCCCOC(C)=O", "outcome": "inactive"}
{"smiles": "c1ccc(OCCOc2ccccc2)cc1", "outcome": "inactive"}
{"smiles": "CC1=CCC2CC1C2(C)C", "note": "(stereo not given)", "outcome": "inactive"}
{"smiles": "ON=C1CCCCC1", "outcome": "inactive"}
{"smiles": "Cc1cnc(C(=O)NCCc2ccc(S(=O)(=O)NC(=O)NC3CCCCC3)cc2)cn1", "outcome": "inactive"}
{"smiles": "CC(C)(N)CO", "outcome": "inactive"}
{"smiles": "O=C=NCCCCCCN=C=O", "outcome": "inactive"}
{"smiles": "O=[N+]([O-])c1ccc(/C=C/c2ccc([N+](=O)[O-])cc2S(=O)(=O)O)c(S(=O)(=O)O)c1", "outcome": "inactive"}
{"smiles": "CC(C)(C)[C@@H](O)[C@@H](Cc1ccc(Cl)cc1)n1cncn1", "outcome": "inactive"}
{"smiles": "CCc1cccc(C)c1N", "outcome": "inactive"}
{"smiles": "O=S1(=O)CC=CC1", "outcome": "inactive"}
{"smiles": "CCCCCCCCCCCCOCCO", "outcome": "inactive"}
{"smiles": "Fc1ccc(Br)cc1", "outcome": "inactive"}
{"smiles": "C=C(C)C(=O)Nc1ccc(Cl)c(Cl)c1", "outcome": "inactive"}
{"smiles": "CN(C)CCCN", "outcome": "inactive"}
{"smiles": "CC(=O)Nc1cccc(O)c1", "outcome": "inactive"}
{"smiles": "CCOC(=O)NNc1nncc2ccccc12", "outcome": "inactive"}
{"smiles": "OCC(CO)(CBr)CBr", "outcome": "inactive"}
{"smiles": "O=C(O)c1cc(C(=O)O)cc(S(=O)(=O)O)c1", "outcome": "inactive"}
{"smiles": "CCC(O)OCCCOC", "note": "(stereo not given)", "outcome": "inactive"}
{"smiles": "CCCCC(CC)COC(=O)CCCCC(=O)OCC(CC)CCCC", "note": "(stereo not given)", "outcome": "inactive"}
{"smiles": "c1c[nH]cn1", "outcome": "inactive"}
{"smiles": "CC1=C(C)S(=O)(=O)CCS1(=O)=O", "outcome": "inactive"}
{"smiles": "Nc1ccccc1[N+](=O)[O-]", "outcome": "inactive"}
{"smiles": "CC(=O)Nc1ccccc1", "outcome": "inactive"}
{"smiles": "O=C(O)c1cc(O)c(O)c(O)c1", "outcome": "inactive"}
{"smiles": "CCCCCCCCCCCCS", "outcome": "inactive"}
{"smiles": "Cc1occc(=O)c1O", "outcome": "inactive"}
{"smiles": "O=P(OC(CCl)CCl)(OC(CCl)CCl)OC(CCl)CCl", "outcome": "inactive"}
{"smiles": "CN(C)CCC(c1ccccc1)c1ccccn1", "note": "(stereo not given)", "outcome": "inactive"}
{"smiles": "O=c1[nH]c(=O)n([C@H]2CCCO2)cc1F", "outcome": "inactive"}
{"smiles": "O=C(O)CCCCCCCCCCC(=O)O", "outcome": "inactive"}
{"smiles": "CCCCCC(N)=O", "outcome": "inactive"}
{"smiles": "CCCCCCCCCCCCc1ccccc1", "outcome": "inactive"}
{"smiles": "C=C(C)C(=O)O[C@H]1C[C@@H]2CC[C@@]1(C)C2(C)C", "outcome": "inactive"}
{"smiles": "O=C1CCC(N2C(=O)c3ccccc3C2=O)C(=O)N1", "note": "(stereo not given)", "outcome": "inactive"}
{"smiles": "Oc1cccc2ccccc12", "outcome": "inactive"}
